An excerpt weighted towards active compounds, which were near 3.8% of everything screened.
MITF act: MITF TRPM1 promoter activation in melanoma cells; SK-MEL-5 TRPM1-promoter luciferase, 24 h; % of positive control, neutral wells = 0; activation, % at 12.5 µM; actives 0.75% (n = 300,000); AID 588334;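 active = mean activation of at least 80% with every replicate also reaching 80%; inconclusive = mean reaches 80% but some replicate falls short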;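 note: 0% = neutral control wells and 100% = parthenolide positive control wells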
Wnt act: activators of Wnt/beta-catenin signaling; Wnt/beta-catenin reporter cell assay, activator, plate reader; actives 1.2% (n = 300,000); activation, % at 9.35 µM; in the data active = activation above about 30%, passing the limit was not always enough; inconclusive = no clear call, values can overlap the other calls;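 note: 0% = neutral control wells and 100% = positive control wells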
HSF1 inh: HSF1 inhibition; activity change, negative = inhibition, % at 7.5 µM (by protocol); actives 0.77% (n = 300,000); NIH3T3-HGL HSE-luciferase, MG132-induced, luminescence 8 h; active compounds read low;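 active = more than half of replicate wells show activity change below -50%, luminescence cut by over half; inconclusive = some wells, but at most half, below -50%; inactive = no replicate well below -50%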;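 note: luciferase reports HSF-1 transcriptional activity via heat shock element; 0% = median of DMSO wells and -100% = zero luminescence signal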
HSF1 activator: increases HSF-1 driven luciferase reporter signal | actives 1.7% (n = 300,000) | activation, % at 9 µM | NIH3T3-HGL HSF-1 luciferase reporter, MG132, 8 h; 100% = twice DMSO control signal;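 active = mean replicate activation of at least 50% with a set share of replicates each reaching 50%; inconclusive = only one of those two conditions met; inactive = mean below 50% and too few replicates reaching it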;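 note: 0% = median of the neutral control wells and 100% = twice that signal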
esBAF inh: inhibitors of esBAF chromatin remodeling in mouse ES cells | actives 2% (n = 350,000) | Bmi1-luciferase knock-in reporter, 24 h; 100% = twice the neutral-well signal | reporter increase, % at 12.5 µM; in the data active = activation above about 40%; inconclusive = no clear call, values can overlap the other calls;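 note: 0% = median of the plate's neutral control wells and 100% = double that signal; a rise in the Bmi1 reporter signal indicates esBAF inhibition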
* marks the source's active call; other numbers are inactive results.

Results for O=C1c2ccccc2C(Nc2ccc3c(c2)OCCO3)N1c1ccc(Cl)cn1 (stereo not given) ?
MITF act: 24.9; Wnt act: 7.6; HSF1 inh: -54.4*; HSF1 activator: -58.2; esBAF inh: 15.0

What do the screens show for `C[C@@H]1CN([C@H](C)CO)C(=O)c2cc(-c3ccccc3F)cnc2O[C@@H]1CN(C)C(=O)c1ccccn1`?
esBAF inh: -1.2

What do the screens show for `COc1cn(-c2ccccc2)nc1C(=O)Nc1ccccc1`?
MITF act: 22.0; Wnt act: 14.9; HSF1 inh: 12.0; HSF1 activator: 14.9; esBAF inh: 60.3*

What do the screens show for `CC(=O)c1c(C)[nH]c(C(=O)Nc2ccc(C)c(C)c2)c1C`?
Wnt act: 55.4*; HSF1 inh: 2.4; HSF1 activator: 9.9; esBAF inh: 84.8*

What do the screens show for `Cc1ccc(C(=O)/C=C/Nc2cccc(O)c2)cc1`?
MITF act: -2.5; HSF1 inh: 4.4; HSF1 activator: -2.0; esBAF inh: -60.4

How did COc1cc(/C=N/NC(=O)c2ccncc2)ccc1OC(C)=O do in these assays?
MITF act: 12.3; Wnt act: 1.6; HSF1 inh: -4.9; HSF1 activator: 2.6; esBAF inh: -10.4

How did O=C(CSc1nc2ccc(NC(=O)c3ccccc3C(=O)O)cc2s1)Nc1ccc(F)c([N+](=O)[O-])c1 do in these assays?
MITF act: -2.4; Wnt act: 35.0*; HSF1 inh: 4.6; HSF1 activator: 0.3; esBAF inh: -0.3

What do the screens show for `O=C1CCCC/C1=C\Nc1ccc(Cl)cn1`?
MITF act: 69.1; HSF1 inh: 3.8; HSF1 activator: -3.3; esBAF inh: 44.2*

Results for C[C@@H]1CN([C@H](C)CO)S(=O)(=O)c2ccc(C#C[C@@H](C)O)cc2O[C@@H]1CN(C)Cc1ccccc1 ?
esBAF inh: -1.5

Results for CC(=O)c1c(C)[nH]c(C(=O)NCCc2cccc(C)c2)c1C ?
MITF act: 64.3; Wnt act: 8.9; HSF1 inh: 19.2; HSF1 activator: 32.9; esBAF inh: 74.9*

What do the screens show for `c1ccc2nc(-c3ccncc3)ccc2c1`?
HSF1 inh: 10.5; HSF1 activator: 47.3; esBAF inh: 30.6

What do the screens show for `NC(=O)c1sc2nc(-c3ccco3)ccc2c1N`?
MITF act: 12.0; HSF1 inh: 14.0; HSF1 activator: 32.0

What do the screens show for `N#C/C(=C\c1ccc([N+](=O)[O-])cc1)c1ccccn1`?
MITF act: 43.7; Wnt act: 39.5*; HSF1 inh: 49.4; HSF1 activator: 73.3*

What do the screens show for `O=C(O)C[C@@H]1CC[C@H]2[C@@H](COC[C@H](O)CN2S(=O)(=O)c2ccc(F)cc2)O1`?
esBAF inh: -0.5

Results for CCOC(=O)c1ccc(CNC(=O)c2cc(COc3ccccc3SC)on2)o1 ?
MITF act: 103.2*; Wnt act: 29.7; HSF1 inh: -6.8; HSF1 activator: 11.8; esBAF inh: 54.3*

Results for COc1cc(C(=O)N(C)C2CCCN(Cc3ccccc3F)C2)cc(OC)c1OC (stereo not given) ?
MITF act: -17.8; Wnt act: -0.1; HSF1 inh: -76.8*; HSF1 activator: -81.2; esBAF inh: -0.3

How did Cc1ccc(-c2csc(NC(=O)c3cccc(C)c3)c2C(=O)O)cc1 do in these assays?
Wnt act: 40.2*; HSF1 inh: 6.5; HSF1 activator: 7.6

What do the screens show for `CC(C)CC(=O)Nc1ccc2nn(-c3ccccc3)nc2c1`?
MITF act: 99.5*; Wnt act: inconclusive; HSF1 inh: 26.5; HSF1 activator: 60.4*

What do the screens show for `COc1ccccc1NC(=S)N/N=C/c1ccc(O)cc1`?
MITF act: inconclusive; Wnt act: -1.0; HSF1 inh: 40.3; HSF1 activator: 81.0*

How did C=CCNC(=O)CSc1nnc(C(CC)N(C)C)n1C1CCCCC1 (stereo not given) do in these assays?
MITF act: -1.3; Wnt act: -2.1; HSF1 inh: 25.3; HSF1 activator: 67.3*; esBAF inh: -3.1

What do the screens show for `CC(=O)c1cccc(NC(=S)NC(=O)c2cccc(C)c2)c1`?
MITF act: 108.5*; Wnt act: 28.6; HSF1 inh: 24.1; HSF1 activator: 64.2*

What do the screens show for `O=C(CSc1nc2ccccc2[nH]1)N1CCCCC1`?
MITF act: 106.0*; HSF1 inh: 10.5; HSF1 activator: 21.6; esBAF inh: 22.9

How did C[C@@H]1CN([C@@H](C)CO)C(=O)c2cccc(NS(=O)(=O)c3ccc(Cl)cc3)c2O[C@@H]1CN(C)Cc1ccncc1 do in these assays?
esBAF inh: -0.7

What do the screens show for `CCCCS(=O)(=O)/C=C\C=C/S(=O)(=O)CCCC`?
MITF act: -103.6; HSF1 inh: -83.0*; HSF1 activator: -84.0

Results for COc1ccc2nc3oc(C(=O)N4CCN(c5cccc(Cl)c5)CC4)cc3cc2c1 ?
MITF act: -5.0; HSF1 inh: 10.2; HSF1 activator: 13.3; esBAF inh: 5.5

How did C[C@@H](NC(=O)[C@H]1[C@H](CO)[C@H]2Cn3c(ccc(-c4cccnc4)c3=O)[C@@H]1N2C)c1ccccc1 do in these assays?
esBAF inh: -3.7

What do the screens show for `O=C(CC1CC1)Nc1ccc2c(c1)[C@H]1C[C@@H](CC(=O)N3CCc4ccccc4C3)O[C@H](CO)[C@H]1O2`?
esBAF inh: 4.5

What do the screens show for `CCc1nnc(NC(=O)c2cccc(NC(=O)C(C)C)c2)s1`?
MITF act: 35.7; Wnt act: 23.9; HSF1 inh: 11.6; HSF1 activator: 5.7

What do the screens show for `Cc1ccnc(NC(=O)CCS(=O)(=O)c2ccccc2)c1`?
MITF act: 6.3; Wnt act: -2.4; HSF1 inh: -0.3; HSF1 activator: 18.6; esBAF inh: 25.2

Results for O=C(C[C@H]1C=C[C@H](NC(=O)c2cccc(F)c2)[C@@H](CO)O1)Nc1nccs1 ?
esBAF inh: -3.6

How did O=C1c2ccccc2C(Nc2ccc3c(c2)OCCO3)N1c1ccccn1 (stereo not given) do in these assays?
MITF act: -8.9; Wnt act: 3.2; HSF1 inh: -69.5*; HSF1 activator: -73.7; esBAF inh: -17.4

Results for O=C(Nc1ccccc1)C1=C[C@H](c2ccccc2)C[C@H](OCCCCO)O1 ?
MITF act: 67.7; Wnt act: 33.0*; HSF1 inh: 24.1; HSF1 activator: 37.0; esBAF inh: 51.1*

How did C[C@H]1CN([C@@H](C)CO)C(=O)c2cc(NS(=O)(=O)c3cn(C)cn3)ccc2O[C@@H]1CN(C)C(=O)Nc1ccccc1 do in these assays?
esBAF inh: 4.3

What do the screens show for `CO[C@@H]1CN(C)C(=O)c2ccc(NC(=O)c3cnccn3)cc2OC[C@H](C)N(C)C[C@@H]1C`?
esBAF inh: 1.3

What do the screens show for `COCC(=O)Nc1ccc2c(c1)OC[C@H](C)N(C(=O)C1CCCC1)C[C@H](C)[C@H](OC)CN(C)C2=O`?
esBAF inh: -3.0

What do the screens show for `O=C(Nc1ccccc1)N1CCc2ccccc21`?
MITF act: 62.8; Wnt act: 27.3; HSF1 inh: 24.7; HSF1 activator: inconclusive; esBAF inh: 38.6
